Test results: publication PMC4336329 (PLoS ONE, 2015)
The campaign covered roughly 310,000 compounds. About 14,000 (4.5%) showed an effect of 50% or more. The effect is printed as a negative number. Only a selection was taken, and strong results are over-represented in it overall.

target: human ether-à-go-go-related gene (hERG) potassium channel (human, UniProt Q12809); assay: primary screen, population patch clamp on CHO cells stably expressing hERG; higher = less effect of the substance
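Also: peak tail current of the secondary pulse compared with the same well before compound.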

Sequence of human ether-à-go-go-related gene (hERG) potassium channel (Q12809 whole entry, looked up): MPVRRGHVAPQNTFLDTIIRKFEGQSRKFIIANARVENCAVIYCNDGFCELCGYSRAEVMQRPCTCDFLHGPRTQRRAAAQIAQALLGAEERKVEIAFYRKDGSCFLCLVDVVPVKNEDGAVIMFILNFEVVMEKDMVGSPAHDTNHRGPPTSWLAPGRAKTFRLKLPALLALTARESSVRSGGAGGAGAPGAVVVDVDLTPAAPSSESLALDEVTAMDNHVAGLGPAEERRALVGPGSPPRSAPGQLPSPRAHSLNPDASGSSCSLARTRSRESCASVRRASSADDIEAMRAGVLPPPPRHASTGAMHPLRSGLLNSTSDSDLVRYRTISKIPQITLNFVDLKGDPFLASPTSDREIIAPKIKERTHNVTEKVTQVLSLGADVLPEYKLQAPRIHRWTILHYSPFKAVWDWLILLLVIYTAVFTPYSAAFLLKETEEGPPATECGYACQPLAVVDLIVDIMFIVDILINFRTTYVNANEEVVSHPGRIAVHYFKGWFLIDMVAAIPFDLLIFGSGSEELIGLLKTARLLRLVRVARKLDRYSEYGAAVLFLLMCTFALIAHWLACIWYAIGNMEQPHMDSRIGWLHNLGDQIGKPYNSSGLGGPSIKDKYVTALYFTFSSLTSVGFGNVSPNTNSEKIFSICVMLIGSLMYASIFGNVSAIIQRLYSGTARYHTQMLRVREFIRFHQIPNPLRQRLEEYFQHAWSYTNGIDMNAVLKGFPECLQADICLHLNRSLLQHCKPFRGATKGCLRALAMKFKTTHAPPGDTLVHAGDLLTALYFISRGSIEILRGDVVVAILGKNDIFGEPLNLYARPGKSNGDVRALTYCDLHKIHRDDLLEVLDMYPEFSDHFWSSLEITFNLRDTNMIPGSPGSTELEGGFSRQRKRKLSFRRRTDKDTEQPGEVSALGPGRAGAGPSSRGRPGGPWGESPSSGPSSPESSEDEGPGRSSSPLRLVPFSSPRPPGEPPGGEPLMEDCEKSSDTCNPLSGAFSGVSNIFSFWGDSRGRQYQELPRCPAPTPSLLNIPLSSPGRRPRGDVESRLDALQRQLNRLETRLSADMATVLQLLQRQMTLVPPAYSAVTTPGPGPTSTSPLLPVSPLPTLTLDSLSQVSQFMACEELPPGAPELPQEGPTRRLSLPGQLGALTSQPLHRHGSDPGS

Row | Compound | hERG current change (%, negative = inhibition) at 10uM
1 | COc1ccc(CN(CCCN2CCOCC2)C(=O)Nc2cccc(Cl)c2)cc1OC | -39.3%
2 | NCC(O)COCCC12CC3CC(CC(C3)C1)C2 (stereo not shown) | -1.48%
3 | CCOc1ccc2nc(N(CCN(CC)CC)C(=O)c3cccc([N+](=O)[O-])c3)sc2c1.Cl | -59.5%
4 | COc1ccc(N(CC(=O)N2CCN(c3ccc(F)cc3)CC2)S(=O)(=O)c2c(C)n[nH]c2C)cc1 | -69.4%
5 | C/C(=N\NC(=O)C1CCCN(S(=O)(=O)c2ccccc2)C1)c1ccccn1 (stereo not shown) | -20.8%
6 | CCOc1ccc(C(=O)N2CCN(Cc3ccccc3)CC2)cc1 | -69.3%
7 | CC1CCCC(C)N1CCCNC(=O)CCn1c(=O)c2cccn2c2cccnc21 (stereo not shown) | 16.7%
8 | CC1=CCC(C(=O)O)C(C(=O)Nc2ccc(-c3nc4ccc(C)cc4s3)cc2)C1 (stereo not shown) | 7.8%
9 | CC(C)NCCCCOc1ccccc1-c1ccccc1.O=C(O)C(=O)O | -32.9%
10 | Cc1cc(N2CCN(Cc3cn(C)nc3-c3ccccc3F)CC2)cc(C)n1 | -35%
11 | Cc1ccc2[nH]c3c(N4CCOCC4)ncnc3c2c1 | -0.757%
12 | CCOc1ccc(C(=O)NCC(=O)N2CCc3ccccc3C2)cc1OCC | 4.5%
13 | O=C(c1cccc(Cl)c1)N1CCN(Cc2ccccc2F)CC1 | 10.1%
14 | Cc1nc2cc(NCc3ccccc3O)ccc2n1Cc1ccccc1 | 13.8%
15 | Cc1ccc(C(=O)CCC(=O)N2CCN(c3ccc(F)cc3)CC2)cc1 | -10.1%
16 | Cc1cc2ccccc2c(=O)n1CC(=O)NCC1COc2ccccc2O1 (stereo not shown) | 0.464%
17 | CCCCN(Cc1ccco1)C(=O)Cn1ncc2c(=O)oc3ccc(C)cc3c21 | 13.2%
18 | Cc1oc(-c2cccs2)nc1CN1CCN(C(C)C)C(CCO)C1 (stereo not shown) | 4.95%
19 | Cc1ccc(OCC(=O)N2CCC(C)CC2)c([N+](=O)[O-])n1 | -7.74%
20 | O=C(CNC1CCCCCC1)Nc1ccc(S(=O)(=O)NC2CC2)cc1 | 1.98%
21 | O=C(O)CCCCCn1c(SCC(=O)N2CCCC2)nc2ccsc2c1=O | 16.9%
22 | CC(C)n1c(SCC(=O)Nc2ccccc2N2CCCCC2)nc2c1c(=O)n(C)c(=O)n2C | -36.7%

Row | Compound | hERG current change (%, negative = inhibition) at 10uM
23 | COc1cc(C2NC(=O)c3ccccc3O2)cc(OC)c1OC (stereo not shown) | -9.55%
24 | Cc1ccc(-n2cc(CN3CCC(O)(c4ccccn4)CC3)c(-c3ccc(F)cc3)n2)cc1 | -56.7%
25 | CCc1nn(CCCN2CCN(c3cccc(Cl)c3)CC2)c(=O)n1CCOc1ccccc1.Cl | -65%
26 | O=C(NCCS(=O)(=O)N1CCN(c2ccccc2F)CC1)c1ccc(Cl)cc1 | -55.5%
27 | O=C(NN(CC(O)COc1ccccc1)CC(O)COc1ccccc1)c1ccccc1 (stereo not shown) | -66.1%
28 | COc1ccc(C(C(N)=O)c2ncc(C(F)(F)F)cc2Cl)cc1 (stereo not shown) | 4.78%
29 | CC(CCc1ccccc1)NC(=O)CN1CCN(c2ccc(O)cc2)CC1 (stereo not shown) | -37.1%
30 | Br.O=[N+]([O-])c1ccc(CSC2=NCCN2)cc1 | -15.3%
31 | CCCCc1cc2c(cc1NC(=O)CN1CCCCC1)OCCO2.Cl | 3.82%
32 | CCc1nc(C)c(C(=O)N2CCCC(C(=O)Nc3cccc(-c4cccc(C)c4)c3)C2)o1 (stereo not shown) | -42.5%
33 | O=C(NCC1CCCO1)c1ccc([N+](=O)[O-])s1 (stereo not shown) | 25.4%
34 | Cc1ccc(S(=O)(=O)N2CCN(CC(=O)N/N=C\c3ccccn3)CC2)cc1 | -36.3%
35 | CN1CCCN(C(=O)COc2ccc(Br)cc2)CC1 | -17.3%
36 | CC(=O)OCCNC(=O)c1cc2ccccc2oc1=O | 9.06%
37 | CCn1cc(CN2CCCC(C(=O)c3ccc(-c4ccccc4)cc3)C2)cn1 (stereo not shown) | -59.1%
38 | O=C(Cn1cccc1C(=O)c1ccccc1)NCCCN1CCOCC1 | 13.4%
39 | CC1(C(=O)N2CCOCC2)CCCCC1 | 11.6%
40 | CCn1c(=O)cc(OCC(=O)N2CCN(c3ccc(F)cc3)CC2)c2ccccc21 | -69.8%
41 | O=C(NC1CC1)C1CCN(S(=O)(=O)c2cc([N+](=O)[O-])ccc2Cl)CC1 | -28%
42 | Cc1csc(NC(=O)c2ccccc2[N+](=O)[O-])n1 | 2.69%
43 | COc1cccc(-n2nc(C(=O)O)c3ccccc3c2=O)c1 | 6.72%
44 | Cc1ccc2[nH]c(=O)c(CN(CCN3CCOCC3)C(=O)Nc3ccc(F)cc3)cc2c1 | -37%

Row | Compound | hERG current change (%, negative = inhibition) at 10uM
45 | CCCCn1c(=NC(=O)c2ccc3c(c2)OCO3)c(C#N)cc2c(=O)n3cccc(C)c3nc21 | -5.68%
46 | COc1cccc(-c2ccc(NC(=O)C3CCCN(Cc4cnn(C)c4)C3)cc2)c1 (stereo not shown) | -37%
47 | O=C(CN1CCN(S(=O)(=O)c2ccc(Cl)cc2)CC1)NC1CC1 | 1.82%
48 | CCN(CC)S(=O)(=O)c1ccc2c(c1)oc(=O)n2CC(=O)N(C)C1CCCCC1 | -11.9%
49 | Cn1nc([N+](=O)[O-])nc1Oc1ccccc1 | -5.63%
50 | Cc1[nH][nH]c(=O)c1C=Nc1ccc(C(F)(F)F)cc1 | 17.4%
51 | NS(=O)(=O)c1ccc(N2C(=O)C(=O)/C(=C(/O)c3ccccc3)C2c2ccc(Cl)cc2)cc1 (stereo not shown) | 18.1%
52 | N#Cc1cc2c(nc1SCC(=O)O)CCCCC2 | 3.05%
53 | O=C(Cn1ncc2c3ccccc3n(Cc3ccc(F)cc3)c2c1=O)N1CCC2(CC1)OCCO2 | -67.2%
54 | CCOC(=O)c1c(C)nsc1NCc1ccccc1 | 5.94%
55 | O=C1NC2(CCCCC2)C(=O)N1/N=C/c1ccc(O)cc1O | -16.7%
56 | COc1ccccc1C(=O)C1CCCN(C(=O)c2cc(CC(C)C)nc(C)n2)C1 (stereo not shown) | -60.5%
57 | COC(=O)CNC(=O)CNC(=O)c1nn(-c2ccc(OC)c(OC)c2)c(=O)c2ccccc12 | 18.1%
58 | Cn1cc(CN2CCCC(C(=O)Nc3ccc(-c4cccc(F)c4)cc3)C2)cn1 (stereo not shown) | -43.9%
59 | O=C(CN1CCC(C(=O)c2ccc(F)cc2)CC1)Nc1ccccc1Cl | -20.5%
60 | C=CCc1cc(C)ccc1OCC(O)CN1CCN(c2ccccc2)CC1 (stereo not shown) | -47.5%
61 | CCn1c(SCC(=O)NC(C)(C)C)nnc1-c1ccoc1C | -18.5%
62 | CCCn1c(=O)c2c(nc3n2CCN3Cc2ccco2)n(C)c1=O | -5.94%
63 | Oc1ccc(C[C@H]2CNCCN2CCc2cccc3ccccc23)cc1 | -17.7%
64 | CCOC(=O)c1nn(-c2ccccc2)c(=O)cc1OCC(=O)Nc1cc(C)ccc1OC | -44%
65 | O=C(N/N=C/c1ccco1)c1cc(-c2cccs2)[nH]n1 | 1.93%
66 | Cc1cc(NCCN2CCOCC2)n2nc(C)c(-c3ccc(Cl)cc3)c2n1 | -50.2%

Row | Compound | hERG current change (%, negative = inhibition) at 10uM
67 | O=C(O)C(F)(F)F.c1cn2c(NC3CCCCC3)c(-c3ccc(SC4CCCCC4)cc3)nc2cn1 | 9.49%
68 | COc1ccc(-c2csc(NC(C)=O)n2)cc1OC | 5.13%
69 | CCOc1ccc(/C=C2\SC(=S)N(N3C(=O)C4CC4C3=O)C2=O)cc1 (stereo not shown) | 15.4%
70 | COc1ccc(C(=O)COc2ccc3c(C)cc(=O)oc3c2)cc1 | 11.1%
71 | Cc1ccc(C(=O)Nc2cccc(C(F)(F)F)c2)cc1NC(=O)c1csc(-c2ccncc2)n1 | -62.5%
72 | O=c1oc2ccccc2c(O)c1C=Nc1cccnc1 | 12.2%
73 | COc1ccc2cc(OCC(=O)NNC(=O)Nc3ccc(C(C)=O)cc3)ccc2c1 | 9.54%
74 | Cc1cccc(C)c1OCc1cc(C(=O)N2CCN(C3CCCC3)CC2)no1 | -67.9%
75 | Fc1ccc(N=c2ssnc2Cl)c(F)c1 | 22.1%
76 | CC1CCN(CCCNC(=O)CCNC(=O)Cn2cnc3ccccc3c2=O)CC1 | 20.5%
77 | Cc1ccc(-c2noc(CCC(=O)NCCN3CCN(Cc4ccccc4)CC3)n2)cc1 | -49%
78 | O=C(N/N=C/c1c(O)n(C2CC2)c(=S)[nH]c1=O)c1ccccc1O | 2.57%
79 | Cc1ccc2cccc(S(=O)(=O)Nc3c(C)n(C)n(-c4ccccc4)c3=O)c2n1 | -0.878%
80 | CCNC(=O)COc1ccc(/C=C2\COc3ccccc3C2=O)cc1OC | -71.8%
81 | CN1CCN(c2ccncc2S(=O)(=O)N2CCCCC2)CC1 | 14.7%
82 | FC(F)(F)c1cccc(Nc2nc(N3CCCC3)nc(N3CCCC3)n2)c1 | 23.7%
83 | COc1ccc(-c2csc3ncn(Cc4ccccc4)c(=O)c23)cc1 | -0.922%
84 | COc1ccc(N2CCN(C3CC(=O)N(c4ccc5c(c4)OCCO5)C3=O)CC2)cc1 (stereo not shown) | -2.06%
85 | CC(C)C(NC(=O)OCc1ccccc1)C(=O)OCC(=O)N1C(C)CCCC1C (stereo not shown) | 4.95%
86 | O=C(CSc1ncn[nH]1)Nc1cccc(S(=O)(=O)N2CCCCCC2)c1 | -77.1%
87 | Cc1ccc(N2CC(C(=O)Nc3ccc(S(=O)(=O)Nc4nccc(C)n4)cc3)CC2=O)cc1 (stereo not shown) | 3.17%
88 | Cc1ccc(S(=O)(=O)N2CCOCC2)cc1NC(=O)CSc1ccc(Cl)cc1 | -51.3%
